“And” between values parts separate entries of the source, which are not always exact repeats. Equal values may be shown once. Records with an inconclusive call do not appear. Where a call stands in place of a potency, no number is given. Where a structure was tested more than once in an assay, its records may differ in their call. The source made the active and inactive calls. The call rests on the fitted dose curve; in most records, active means well fitted curve in the direction sought with a large enough effect in the repeat runs; inconclusive means weak or mixed curves; inactive means no such curve, though single readings can be large; an effect the other way counts as inactive or inconclusive.

For 37 compounds, Potency results are on record in PubChem BioAssay (Tox21).

The nature of the first assay: A CellTox Green Cytotoxicity Assay to monitor cytotoxicity in HEK293 cells - 24 hour (AID 1224875). Further: nearly all actives have a fitted effect of over 45% in size. Conditions: CellTox Green fluorescence; series mostly up to 76.8 µM. In outline: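 Each value comes from one timepoint of a single continuous run in which HEK293 cells with CellTox Green were exposed to compound for up to 40 h at 37 C, dye fluorescence rising with cell death.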
Regarding `N=C(N)c1ccc(OCCCCCOc2ccc(C(=N)N)cc2)cc1`, the Potency result was “inactive”.
As for `Cc1ccc(S(=O)(=O)NC(=O)NN2CCCCCC2)cc1`, the Potency result was “inactive”.
Still for that read-out and setting: to `Cc1noc(NS(=O)(=O)c2ccc(N)cc2)c1C` belongs “inactive”.
The same measure, in the same setting: to `O=c1cc[nH]c(=S)[nH]1` belongs “inactive”; to `Cc1ccccc1C(OCCN(C)C)c1ccccc1` (centres undefined), “inactive”; to `CC(C)(Oc1ccc(C2CC2(Cl)Cl)cc1)C(=O)O` (centres undefined), “inactive”.
Same read-out and setting: the value for `CCCNC(=O)NS(=O)(=O)c1ccc(Cl)cc1` was “inactive”; that for `O=S(=O)(O)NC1CCCCC1` was “inactive”.
Consider `CCCCC1C(=O)N(c2ccccc2)N(c2ccccc2)C1=O`, for which the Potency entry is “inactive”.
`O=C(O)c1cc(N=Nc2ccc(S(=O)(=O)Nc3ccccn3)cc2)ccc1O`: the Potency result is “inactive”.
On the same count and under the same terms, to `C[C@]12C=CC(=O)C=C1CC[C@@H]1[C@@H]2[C@@H](O)C[C@@]2(C)[C@H]1CC[C@]2(O)C(=O)CO` belongs “inactive”.
With `CC(C)[C@@H]1CC[C@@H](C)C[C@H]1O`, the Potency entry is “inactive”.
The same measure, in the same setting: to `OCCc1ccccc1` belongs “inactive”.
Still for that read-out and setting: the value for `O=C(C1CCCCC1)N1CC(=O)N2CCc3ccccc3C2C1` (centres undefined) was “inactive”.
`O=C1NC(=O)c2ccccc21`: the Potency result is “inactive”.
In the case of `O=C(O)CS`, the Potency entry was “inactive”.
On the same count and under the same terms, the value for `CCCC(CCC)C(=O)O` was “inactive”.
Still for that read-out and setting: the value for `Cn1cc[nH]c1=S` was “inactive”; that for `Cc1cn([C@H]2C[C@H](N=[N+]=[N-])[C@@H](CO)O2)c(=O)[nH]c1=O` was “inactive”.
The same measure, in the same setting: the value for `Nc1ccc(S(=O)(=O)c2ccc(N)cc2)cc1` was “inactive”; that for `O=S(=O)(O)c1ccc2cc(O)ccc2c1` was “inactive”.
For the compound `CCOc1ccc(NC(=O)CC(C)O)cc1` (centres undefined), the Potency entry is “inactive”.
Still for that read-out and setting: the value for `C/C=C/c1ccc(OC)cc1` was “inactive”; that for `O=C1CN(/N=C/c2ccc([N+](=O)[O-])o2)C(=O)N1` was “inactive”; that for `CC(=O)Nc1nnc(S(N)(=O)=O)s1` was “inactive”.
Same read-out and setting: the value for `Cn1c(=O)c2[nH]cnc2n(C)c1=O` was “inactive”; that for `CC(O)C(=O)O` (centres undefined) was “inactive”; that for `Cc1ccc(O)cc1` was “inactive”.
Still for that read-out and setting: the value for `COc1ccc2[nH]cc(CCNC(C)=O)c2c1` was “inactive”; that for `NC(=O)NC1NC(=O)NC1=O` (centres undefined) was “inactive”.
As for `NC(=O)c1ccccc1O`, the Potency entry was “inactive”.
Still for that read-out and setting: to `O=c1ccc2ccccc2o1` belongs “inactive”.
The same measure, in the same setting: to `Cc1cc(=O)[nH]c(=S)[nH]1` belongs “inactive”; to `CC(=O)OCC(COC(C)=O)OC(C)=O`, “inactive”.
Consider `O=C(O)c1cccnc1`, for which the Potency result was “inactive”.

Another assay in a line: qHTS RealTime-Glo MT Cell Viability Assay in HepG2 cells - 32 hour (AID 1224877). Further: nearly all actives have a fitted effect of over 55% in size. The following applies: RealTime-Glo luminescence; series mostly up to 76.8 µM. In outline:
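Viability was tracked continuously by NanoLuc luminescence from prosubstrate reduced by living HepG2 cells, at successive time points over 40 h of compound exposure. Cells with reagent were preincubated 5 h at 37 °C before compound addition.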
(In qHTS, concentration-response curves come from the screen itself.)
For `N=C(N)c1ccc(OCCCCCOc2ccc(C(=N)N)cc2)cc1`, the Potency result was “inactive”.
Still for that read-out and setting: the value for `Nc1ccc(S(=O)(=O)Nc2nccs2)cc1` was “inactive”; that for `Cc1ccc(S(=O)(=O)NC(=O)NN2CCCCCC2)cc1` was “inactive”; that for `Cc1noc(NS(=O)(=O)c2ccc(N)cc2)c1C` was “inactive”.
On to `O=c1cc[nH]c(=S)[nH]1`, for which the Potency entry is “inactive”.
Consider `Cc1ccccc1C(OCCN(C)C)c1ccccc1` (centres undefined), for which the Potency result is “inactive”.
The same measure, in the same setting: the value for `CC(C)(Oc1ccc(C2CC2(Cl)Cl)cc1)C(=O)O` (centres undefined) was “inactive”; that for `CCCNC(=O)NS(=O)(=O)c1ccc(Cl)cc1` was “inactive”; that for `O=S(=O)(O)NC1CCCCC1` was “inactive”.
For `CCCCC1C(=O)N(c2ccccc2)N(c2ccccc2)C1=O`, the Potency result is “inactive”.
On the same count and under the same terms, the value for `Cc1cc(=O)n(-c2ccccc2)n1C` was “inactive”; that for `O=C(O)c1cc(N=Nc2ccc(S(=O)(=O)Nc3ccccn3)cc2)ccc1O` was “inactive”; that for `C[C@]12C=CC(=O)C=C1CC[C@@H]1[C@@H]2[C@@H](O)C[C@@]2(C)[C@H]1CC[C@]2(O)C(=O)CO` was “inactive”.
Same read-out and setting: the value for `CC(C)[C@@H]1CC[C@@H](C)C[C@H]1O` was “inactive”; that for `OCCc1ccccc1` was “inactive”; that for `O=C(C1CCCCC1)N1CC(=O)N2CCc3ccccc3C2C1` (centres undefined) was “inactive”.
Still for that read-out and setting: to `O=C1NC(=O)c2ccccc21` belongs “inactive”; to `O=C(O)CS`, “inactive”; to `CCCC(CCC)C(=O)O`, “inactive”.
Turning to `Cn1cc[nH]c1=S`, the Potency entry was “inactive”.
Consider `Cc1cn([C@H]2C[C@H](N=[N+]=[N-])[C@@H](CO)O2)c(=O)[nH]c1=O`, for which the Potency entry was “inactive”.
The same measure, in the same setting: the value for `Nc1ccc(S(=O)(=O)c2ccc(N)cc2)cc1` was “inactive”; that for `O=S(=O)(O)c1ccc2cc(O)ccc2c1` was “inactive”; that for `CCOc1ccc(NC(=O)CC(C)O)cc1` (centres undefined) was “inactive”.
With `C/C=C/c1ccc(OC)cc1`, the Potency result was “inactive”.
For the compound `O=C1CN(/N=C/c2ccc([N+](=O)[O-])o2)C(=O)N1`, the Potency entry was “inactive”.
Still for that read-out and setting: the value for `CC(=O)Nc1nnc(S(N)(=O)=O)s1` was “inactive”; that for `Cn1c(=O)c2[nH]cnc2n(C)c1=O` was “inactive”; that for `CC(O)C(=O)O` (centres undefined) was “inactive”.
On the same count and under the same terms, the value for `Cc1ccc(O)cc1` was “inactive”.
Consider `COc1ccc2[nH]cc(CCNC(C)=O)c2c1`, for which the Potency entry is “inactive”.
On the same count and under the same terms, the value for `NC(=O)NC1NC(=O)NC1=O` (centres undefined) was “inactive”; that for `NC(=O)c1ccccc1O` was “inactive”; that for `O=c1ccc2ccccc2o1` was “inactive”.
With `Cc1cc(=O)[nH]c(=S)[nH]1`, the Potency entry is “inactive”.
As for `CC(=O)OCC(COC(C)=O)OC(C)=O`, the Potency result is “inactive”.
Same read-out and setting: the value for `O=C(O)c1cccnc1` was “inactive”.

A further assay can be described thus: A CellTox Green Cytotoxicity Assay to monitor cytotoxicity in HepG2 cells - 24 hour (AID 1224878). Further: nearly all actives have a fitted effect of over 45% in size. Further: potency means the concentration at half of the fitted maximal effect. The following applies: CellTox Green fluorescence; series mostly up to 76.8 µM. In outline:
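Continuous culture of HepG2 cells with a membrane-impermeant DNA dye; rising fluorescence marks dead cells. Compound exposure lasted up to 40 h at 37 C, with reads every 8 h from 0 h.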
Consider `N=C(N)c1ccc(OCCCCCOc2ccc(C(=N)N)cc2)cc1`, for which the Potency result was “inactive”.
The same measure, in the same setting: to `Nc1ccc(S(=O)(=O)Nc2nccs2)cc1` belongs “inactive and 43.6 µM (active)”; to `Cc1ccc(S(=O)(=O)NC(=O)NN2CCCCCC2)cc1`, “inactive”; to `Cc1noc(NS(=O)(=O)c2ccc(N)cc2)c1C`, “inactive”.
On the same count and under the same terms, the value for `O=c1cc[nH]c(=S)[nH]1` was “inactive”; that for `Cc1ccccc1C(OCCN(C)C)c1ccccc1` (centres undefined) was “inactive”; that for `CC(C)(Oc1ccc(C2CC2(Cl)Cl)cc1)C(=O)O` (centres undefined) was “inactive”.
In the case of `CCCNC(=O)NS(=O)(=O)c1ccc(Cl)cc1`, the Potency entry is “inactive”.
The same measure, in the same setting: the value for `O=S(=O)(O)NC1CCCCC1` was “inactive”; that for `CCCCC1C(=O)N(c2ccccc2)N(c2ccccc2)C1=O` was “inactive”; that for `Cc1cc(=O)n(-c2ccccc2)n1C` was “inactive”.
For the compound `O=C(O)c1cc(N=Nc2ccc(S(=O)(=O)Nc3ccccn3)cc2)ccc1O`, the Potency entry was “inactive”.
Same read-out and setting: the value for `C[C@]12C=CC(=O)C=C1CC[C@@H]1[C@@H]2[C@@H](O)C[C@@]2(C)[C@H]1CC[C@]2(O)C(=O)CO` was “inactive”; that for `CC(C)[C@@H]1CC[C@@H](C)C[C@H]1O` was “inactive”; that for `OCCc1ccccc1` was “inactive”.
Still for that read-out and setting: to `O=C(C1CCCCC1)N1CC(=O)N2CCc3ccccc3C2C1` (centres undefined) belongs “inactive”.
`O=C1NC(=O)c2ccccc21`: the Potency result was “inactive”.
As for `O=C(O)CS`, the Potency entry is “inactive”.
In the case of `CCCC(CCC)C(=O)O`, the Potency result was “inactive”.
For the compound `Cn1cc[nH]c1=S`, the Potency result was “inactive”.
Still for that read-out and setting: to `Cc1cn([C@H]2C[C@H](N=[N+]=[N-])[C@@H](CO)O2)c(=O)[nH]c1=O` belongs “inactive”; to `Nc1ccc(S(=O)(=O)c2ccc(N)cc2)cc1`, “inactive”; to `O=S(=O)(O)c1ccc2cc(O)ccc2c1`, “inactive”.
Consider `CCOc1ccc(NC(=O)CC(C)O)cc1` (centres undefined), for which the Potency entry was “inactive”.
Same read-out and setting: to `C/C=C/c1ccc(OC)cc1` belongs “inactive”; to `O=C1CN(/N=C/c2ccc([N+](=O)[O-])o2)C(=O)N1`, “inactive”.
Take `CC(=O)Nc1nnc(S(N)(=O)=O)s1`: the Potency entry is “inactive”.
In the case of `Cn1c(=O)c2[nH]cnc2n(C)c1=O`, the Potency entry is “inactive”.
On the same count and under the same terms, the value for `CC(O)C(=O)O` (centres undefined) was “inactive”; that for `Cc1ccc(O)cc1` was “inactive”; that for `COc1ccc2[nH]cc(CCNC(C)=O)c2c1` was “inactive”.
Turning to `NC(=O)NC1NC(=O)NC1=O` (centres undefined), the Potency result was “inactive”.
On to `NC(=O)c1ccccc1O`, for which the Potency entry is “inactive”.
In the case of `O=c1ccc2ccccc2o1`, the Potency result was “inactive”.
On the same count and under the same terms, to `Cc1cc(=O)[nH]c(=S)[nH]1` belongs “inactive”; to `CC(=O)OCC(COC(C)=O)OC(C)=O`, “inactive”; to `O=C(O)c1cccnc1`, “inactive”.
